Source: PubChem (National Center for Advancing Translational Sciences (NCATS))
NPSR antagonist – antagonists of human neuropeptide S receptor cAMP signaling; Potency, µM (doses to about 38.3 µM), for inactives: top-dose activity change, negative = inhibition, most hits filed as inhibitors; AID 1461; hit rate 1% among 220,000; CHO-NPSR cells, cAMP TR-FRET, antagonist mode; active = well fitted curve in the direction sought with a large enough effect; inconclusive = small, poorly fitted or top-dose-only effect, or another doubt; inactive = no such curve, though single readings can be large; an effect the other way counts as inactive or inconclusive; note: potency is the fitted concentration of half-maximal effect; nearly all actives have a fitted effect of over 50% in size
Sfp PPTase inh – Sfp phosphopantetheinyl transferase inhibition; Q9F4F7; Biochemical Sfp PPTase activity, qHTS; Potency, µM, inactives show largest response in the series, negative = inhibition, most hits filed as inhibitors; hit rate 3.5% among 310,000; active = well fitted curve in the direction sought with a large enough effect; inconclusive = small, poorly fitted or top-dose-only effect, or another doubt; inactive = no such curve, though single readings can be large; an effect the other way counts as inactive or inconclusive;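 note: the enzyme is Sfp with the accession as filed and its product quenches rhodamine fluorescence; potency is the fitted concentration of half-maximal effect; 0% = enzyme reaction without inhibitor and -100% = no enzyme wells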
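Fluorescence-quenching assay: 15 nM Sfp-PPTase preincubated 15 min at room temperature with compound, then 5 uM rhodamine-CoA and 12.5 uM BHQ-2-labelled YbbR peptide added. Fluorescence (ex 525/em 598 nm) read at start and after 30 min; difference gives rate.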
ALDH1A1 block – blocks purified human ALDH1A1 activity. P00352. Purified ALDH1A1, NADH fluorescence, propionaldehyde substrate. Potency, µM (top dose mostly 75.3 µM), for inactives: top-dose activity, negative = inhibition, actives largely listed as inhibitors. hit rate 7.3% among 220,000;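 note: potency is the fitted concentration of half-maximal effect; plate controls were no enzyme wells and a reference inhibitor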
KDM4E inh – blocks human JMJD2E demethylase activity; B2RXH2; JMJD2E catalytic domain, FDH-coupled NADH fluorescence (FDH is formaldehyde dehydrogenase); Potency, µM (titrated, usually from 57.1 µM), inactives show at the top dose activity change, negative = inhibition, hits mostly inhibitors; hit rate 1.6% among 230,000;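 note: potency is the fitted concentration of half-maximal effect; 0% = wells with enzyme and -100% = buffer wells without enzyme; nearly all actives have a fitted effect of over 50% in size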
Target sequence (B2RXH2 1-337 limits assumed): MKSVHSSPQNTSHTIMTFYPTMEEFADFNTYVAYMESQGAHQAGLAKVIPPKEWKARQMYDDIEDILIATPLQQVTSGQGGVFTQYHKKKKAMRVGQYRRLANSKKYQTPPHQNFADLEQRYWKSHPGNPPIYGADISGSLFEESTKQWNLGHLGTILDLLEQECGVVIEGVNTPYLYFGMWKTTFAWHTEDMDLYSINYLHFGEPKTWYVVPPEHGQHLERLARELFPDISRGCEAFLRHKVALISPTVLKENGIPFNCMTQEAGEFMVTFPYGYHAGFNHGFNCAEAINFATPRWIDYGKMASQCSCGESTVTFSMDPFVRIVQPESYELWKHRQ
RGS12 GoLoco inh – RGS12 GoLoco-Gai1 interaction inhibition; AID 880; Potency, µM (highest dose often 61.6 µM), without a hit: at the top dose activity, negative = inhibition, usual class: inhibitors; Gai1:RGS12 GoLoco peptide FP, rhodamine, 10 min; hit rate 0.44% among 230,000; active = well fitted inhibition curve with a large enough effect, not every such curve was filed as active; inactive = no such curve, though single readings can be large or run the other way; note: potency is the fitted concentration of half-maximal effect; nearly all actives have a fitted effect of over 30% in size
Target sequence (P63096 whole entry, looked up): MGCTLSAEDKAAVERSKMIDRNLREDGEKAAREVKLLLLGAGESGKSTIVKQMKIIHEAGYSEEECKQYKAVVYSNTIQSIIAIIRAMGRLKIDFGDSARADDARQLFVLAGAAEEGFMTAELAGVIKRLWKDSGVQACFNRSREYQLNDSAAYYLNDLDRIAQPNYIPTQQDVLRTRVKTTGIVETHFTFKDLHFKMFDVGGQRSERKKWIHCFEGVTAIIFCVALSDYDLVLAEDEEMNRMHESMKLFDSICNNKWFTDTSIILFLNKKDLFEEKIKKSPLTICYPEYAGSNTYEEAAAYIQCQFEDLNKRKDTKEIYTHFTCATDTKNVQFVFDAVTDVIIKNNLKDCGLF
Coupling enz – counter-screen for Giardia aldolase inhibitors: coupling enzyme system; hit rate 0.67% among 290,000; coupling enzyme system counterscreen, AmpLite Red fluorescence; activity change, negative = inhibition, % at 58.2 µM, hits read low; in the data active = activity change below about -30%
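First, compound is pin-transferred into glyceraldehyde-3-phosphate coupling-enzyme reagent at 57.5 uM final and held 10 min at RT. Next, substrate, coupling system and AmpLite Red are added. After 20 min RT, fluorescence (525/598 nm) is read.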
* = called active by the depositor; ? = inconclusive; nt = not tested or not shown; [ ] = remark or other dose. This is a sample that favours compounds with a hit; in the whole collection about 8.5% have one here. Unless noted, calls come from the whole dose curve; as a rule, active = well fitted inhibition curve with a large enough effect (not every such curve was filed as active); inconclusive = small, poorly fitted or top-dose-only effect, or another doubt; inactive = no such curve, though single readings can be large or run the other way. Unless noted, % is set by controls: 0 for no effect and ±100 for the full control effect.

SMILES	NPSR antagonist	Sfp PPTase inh	ALDH1A1 block	KDM4E inh	RGS12 GoLoco inh	Coupling enz
O=C(CC1C(=O)NCCN1Cc1ccccc1C(F)(F)F)NCCc1ccccn1 (stereo unspecified)	-6%	5%	?	?	-12%	-8
CN(C1=C(N2CCOCC2)C(=O)c2ccccc2C1=O)c1ccccc1	-24%	-7%	-14%	-1%	-9%	-40*
Cc1cccc(NC(=O)Cn2c(O)c(N=NC(=O)c3ccccc3O)c3ccccc32)c1	-27%	?	13µM*	4%	4%	3
COc1ccc(C(C)(C)C)cc1NC(=O)COC(=O)c1ccc([N+](=O)[O-])o1	-2%	-23%	?	-19%	0%	-7
CCc1nnc(NC(=O)c2ccc3ccccc3n2)s1	-44%	?	18µM*	-11%	35%	-28
Cc1ccc(-c2cc(-c3ccc(C)o3)nc(N)c2C#N)cc1	?	13µM*	?	?	8%	-5
Cc1cc(C(=O)O)ccc1-n1c(C)cc(C=C2C(=O)c3ccccc3C2=O)c1C	43%	-21%	10µM*	?	14%	-25
C/C(=N/N1CCN(c2ccccc2)CC1)c1cccc([N+](=O)[O-])c1	-18%	8%	-10%	104%	4%	1
O=C/C=C/c1c(-c2ccccc2)cc2oc3ccccc3cc1-2	nt	-21%	nt	nt	nt	-3
Cc1cc(C2=NNC(=NC3CC3)SC2)c(C)n1-c1c(C)n(C)n(-c2ccccc2)c1=O	1%	?	25µM*	-9%	1%	-3
Cn1c(-c2ccc(C(C)(C)C)cc2)n[nH]c1=S	-14%[46.1 µM]	-8%	32µM*	?	3%	1
O=C(c1cccc(F)c1)N1CCC[C@@]2(CCN(c3ccccc3)C2)C1	nt	-9%	1.1µM*	nt	-7%	-4
Cc1ccccc1C1CC(=O)Oc2cc(C)c(Cl)c(C)c21 (stereo unspecified)	nt	-29%	4%	nt	8%[88.7 µM]	2
COc1ccc(-c2csc(/C(C#N)=C(\O)CSc3nccn3C)n2)cc1OC	-14%[46.1 µM]	?	8.9µM*	?	208%	-15
CC(C)(C)Nc1nc(OCC#N)nc(N2CCCCC2)n1	47%	-9%	18µM*	2%	-4%	0
Cc1ccc(S(=O)(=O)N2CCOCC2)cc1NC(=O)c1cc(-c2ccccn2)nc2ccccc12	29%	0%	?	1%	7%	0
Fc1cccc(NC(=S)N2CCN(c3ccccn3)CC2)c1	nt	13%	nt	nt	nt	3
COC(=O)C1=C(C)N(CCc2ccccc2)C(=O)C1(NS(=O)(=O)c1ccc(NC(C)=O)cc1)C(F)(F)F (stereo unspecified)	2%[46.1 µM]	-10%	20µM*	-22%	2%	6
CCNC(=S)N(Cc1ccco1)Cc1cc2cc(OCC)ccc2[nH]c1=O	-28%	10µM*	?	-118%	2%	1
CC(C)(C)c1nn(-c2ccccc2)c2[nH]c(=O)c(C=O)cc12	nt	16%	nt	nt	nt	4
CCCC1=NN(c2ccc([N+](=O)[O-])cc2)C(=O)/C1=C/N(C)C	3%	79µM*	?	6%	3%	-8
NC(=O)c1sc2cc(C(F)(F)F)cnc2c1-c1cccs1	7%[46.1 µM]	11%	2%	?	6%	-6
O=C(/C=C/c1ccccc1)Nc1sc2c(c1C(=O)O)CCC2	?	11%	nt	3%	10%	-13
COc1cc2ccc(=O)oc2c(OC)c1OC	nt	1%	?	?	4%	1
Cc1ccc2cc(CN(Cc3ccc(F)cc3)Cc3nnnn3C3CCCC3)c(=O)[nH]c2c1	?	22µM*	14µM*	?	-14%	2
SMILES	NPSR antagonist	Sfp PPTase inh	ALDH1A1 block	KDM4E inh	RGS12 GoLoco inh	Coupling enz
CC(=O)c1c(C)[nH]c(C(=O)OC(C)C(=O)Nc2cc(S(=O)(=O)N3CCCCC3)ccc2Cl)c1C (stereo unspecified)	-5%	14%	4%	0%	7%	1
COc1ccccc1N1CCN(C(=O)CSc2nc3ccccc3nc2N2CCCCC2)CC1	nt	-8%	nt	nt	nt	-3
C/C(=N\NC(=O)CN(c1ccccc1)S(=O)(=O)c1ccccc1[N+](=O)[O-])C(C)(C)C	-31%	2%	-3%	4%	-4%	2
COc1cccc(-c2n[nH]c(=S)n2Cc2ccco2)c1	13%	32µM*	nt	-8%	10%	2
CC(O)/C=C/C1OC(=O)CC1Nc1ccc(C=O)cc1 (stereo unspecified)	-16%	13%	0.45µM*	-10%	0%	1
Cc1ccc(S(=O)(=O)c2c(N)n(CCCN(C)C)c3nc4ccccc4nc23)cc1	-11%	4%	nt	?	6%	3
O=C1Nc2ccccc2S/C1=C/NCc1ccccc1Cl	-6%	56µM*	4.5µM*	0%	5%	2
CC1Cc2ccccc2N1S(=O)(=O)c1cccc(C(=O)N2CCN(c3ncccn3)CC2)c1 (stereo unspecified)	-42%	6%	?	-17%	10%	1
CCOC(=O)Cc1c(C)[nH]c(=S)[nH]c1=O	-16%[46.1 µM]	79µM*	-2%	3%	3%	1
CN1C[C@@H]2C[C@H]1CN2c1cc2c(cc1F)c(=O)c(C(=O)O)cn2C1CC1	nt	11%	nt	nt	1%	nt
Cc1nc(N2CCN(S(=O)(=O)c3ccc(F)cc3)CC2)c2c(-c3cccs3)csc2n1	-57%	8%	?	?	19%	0
CC(=O)Nc1ccc(NC(=O)CSc2nnc(-c3ccco3)n2Cc2ccco2)cc1	-9%[46.1 µM]	12%	20µM*	-2%	8%	1
Cc1nc(C(F)(F)F)ccc1C(=O)Nc1ccccc1N1CCOCC1	nt	6%	nt	nt	nt	nt
CCNC(=O)/C(C#N)=C/c1c(N(Cc2ccccc2)Cc2ccccc2)nc2ccccn2c1=O	?	-16%	16µM*	?	9%	1
COCC1CCN(C(=O)c2ccc(OC3CCN(Cc4ccccn4)CC3)cc2)C1 (stereo unspecified)	nt	0%	nt	nt	nt	nt
O=C(CNc1ccccc1)c1ccc([N+](=O)[O-])cc1	-2%	50µM*	3.5µM*	-8%	-12%	1
Cc1nc(C)c(C(=O)Nc2ncc([N+](=O)[O-])s2)o1	-22%	-79%	22µM*	-3%	15%	-3
CNC(=O)c1sc2nc(-c3ccc(OC)cc3)cn2c1C	-21%[46.1 µM]	12%	-7%	?	22%	3
CC(Nc1cccc2ccccc12)C(=O)N/N=C/c1ccc([N+](=O)[O-])cc1 (stereo unspecified)	-14%	32µM*	?	8%	0%	-46*
Cc1c(CC(C)(C)C(=O)O)n(Cc2ccc(Cl)cc2)c2ccc(F)cc12	nt	-7%	-3%	?	4%	14
COc1ccc(OC)c(NC(=S)NCCCN2CCOCC2)c1	2%	50µM*	-1%	-8%	-7%	-1
Cc1sc2nc(C3CC3)nc(SCC(=O)N3CCc4ccccc4C3)c2c1C	?	-15%	14µM*	?	-3%	2
